“And” between values parts separate entries of the source, which are not always exact repeats. Equal values may be shown once. The whole screen tested about 370,000 compounds, of which about 4,700 (1.3%) were called active.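 How the source made its calls: active means inhibition above the plate cutoff, the mean of all test compounds on that plate plus 3 SD (cut at about 35% in these data); inactive means the rest.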 The full list was thinned out, with actives kept by preference.
Assay: small molecules binding CAG repeat RNA – biochemical, fluorescence, primary screen (AID 651821);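 further: 0% = DMSO alone and 100% = 100 µM mitoxantrone as full dye displacement; higher means more dye released from RNA so lower well fluorescence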
Conditions: r(CAG) RNA repeat, TO-PRO-1 dye displacement fluorescence; at 3 µM; stronger effect = higher value

inhibition, active:
CC1(C(=O)NS(=O)(=O)c2ccc(C#N)cc2)CCN1C(=O)c1ccc(C2CCCCC2)cc1 (stereo not drawn) 46.9%, COC(=O)c1sc(-c2ccc(C(C)(C)C)cc2)cc1NC(=O)/C=C/C(=O)O 36.6%, O=C1CC(c2ccccc2)=NN1c1ccc([N+](=O)[O-])cc1 45.5%, CCN1C(=O)/C(=C2/Sc3ccccc3N2CCCS(=O)(=O)O)SC1=S 51.4% and 69.1%

inhibition, inactive:
COc1ccc(Cn2cc(COC(=O)N(C)Cc3ccccc3)nn2)cc1 -0.97%, CC(Oc1ccccc1[N+](=O)[O-])C(=O)N/N=C/c1ccoc1 (stereo not drawn) 6.95%, CCCCCCC(=O)Nc1nc(C)c(-c2csc(Nc3cccc(OC)c3)n2)s1 28.5%, CCOC(=O)C1=C(C(=O)OCC)C2N(Cc3ccc(C#N)cc3)c3ccccc3[C@@]23C[C@@H](C(=O)OC)N(S(=O)(=O)c2ccc(F)cc2)C3=N1 (stereo partly drawn) 15.6%, Cc1ccc(Cc2nnc(SCC(=O)Nc3ccc(C)cc3C)[nH]c2=O)cc1 10.1%, COC(=O)C1=C(C)N(Cc2ccccc2C(F)(F)F)C(=NCC2CC2)NC1c1cccc(Cl)c1 (stereo not drawn) 2.17%, COCC(C)NC(=O)COc1nncc2ccccc12 (stereo not drawn) -0.71%, C/C=C/c1ccc(OCC(=O)NNC(=O)CN(C)S(=O)(=O)c2ccc(C)cc2)c(OC)c1 1.87%, C=CCn1c(SCC(N)=O)nnc1-c1ccccc1OC 2.58%, Nc1[nH]c(C(=O)c2ccc(Br)cc2)c(-c2ccc3c(c2)OCO3)c1C(=O)NCCc1c[nH]c2ccccc12 14.8%, COc1ccc(CN2C(CC(=O)Nc3cccnc3)c3ccc(C(F)(F)F)cc3S2(=O)=O)cc1 (stereo not drawn) 1.65%, CCOc1ccc(N(CC(=O)Nc2c(C)n(C)n(-c3ccccc3)c2=O)S(=O)(=O)c2ccc(Cl)s2)cc1 1.32%, COCCNc1cc(NCCOC)c([N+](=O)[O-])cc1[N+](=O)[O-] 1.02%, O=C(NC(=S)Nc1ccc(S(=O)(=O)Nc2ncccn2)cc1)c1cccc(Br)c1 5.78%, CC(C)[C@H]1COCCS(=O)(=O)N1Cc1ccccc1-c1cccc2c1sc1ccccc12 9.63%, CCOC(=O)C1=C(C)NC2=C(C(=O)CC(C)(C)C2)C1c1ccc2c(c1)OCO2 (stereo not drawn) 1.3%, Cc1cc(C)c(C#N)c(SCc2ccc3c(c2)OCO3)n1 4%, COc1cccc(-c2cc(CNC(=O)[C@@H](Cc3ccccc3)NC(=O)[C@H]3O[C@@H](n4cnc(C(N)=O)n4)[C@H](O)[C@@H]3O)no2)c1 6.53%, CCCCNc1cccc2c1S(=O)(=O)N[C@@H](C)CO2 0.84%
